High-throughput results deposited in PubChem by The Scripps Research Institute Molecular Screening Center.
M4 PAM: potentiates acetylcholine response at human M4 receptor. P08173. CHO-K1 hM4/Gqi5, Fluo-8 calcium fluorescence, ACh EC20; 0% = ACh EC20, 100% = maximal ACh. activation, % at 3 µM. actives 0.4% (n = 360,000);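 active = activation above its plate's cutoff, the mean activation of sample wells plus 3 SD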
Target sequence (P08173 whole entry, looked up): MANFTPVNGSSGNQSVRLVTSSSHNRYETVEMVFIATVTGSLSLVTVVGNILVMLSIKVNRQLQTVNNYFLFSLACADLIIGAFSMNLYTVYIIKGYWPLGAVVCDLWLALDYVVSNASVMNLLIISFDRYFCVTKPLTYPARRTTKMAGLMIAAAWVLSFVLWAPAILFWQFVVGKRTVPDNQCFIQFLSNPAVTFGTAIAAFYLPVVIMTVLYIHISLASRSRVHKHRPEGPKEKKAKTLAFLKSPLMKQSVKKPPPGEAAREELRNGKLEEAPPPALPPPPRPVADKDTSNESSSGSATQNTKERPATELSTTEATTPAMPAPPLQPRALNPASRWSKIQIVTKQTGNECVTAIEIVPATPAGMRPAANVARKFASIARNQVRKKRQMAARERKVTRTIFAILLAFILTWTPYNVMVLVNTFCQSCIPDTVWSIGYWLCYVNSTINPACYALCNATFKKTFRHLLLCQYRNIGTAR
M4 ag: CHRM4 agonism in calcium assay; CHO-K1 hM4/Gqi5, Fluo-8 calcium fluorescence; vehicle 0%, full acetylcholine response 100%; activation, % at 3 µM; actives 0.14% (n = 360,000); AID 624127;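 active = activation above the run mean over all test wells plus 3 SD, cut at about 32% in these data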;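 note: peak over basal fluorescence ratio per well then scaled between controls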
CHO-K1 Ca PAM: counter-screen for M1 PAMs: effect in parental CHO-K1 cells; AID 602247; activation, % at 3 µM; ATP EC20, Fluo-8 calcium fluorescence; 0% at ATP EC20, 100% at ATP max; actives 0.02% (n = 360,000);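 active = activation above the run cutoff, the mean activation of all test compounds plus 3 SD, cut at about 40% in these data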;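 note: peak over basal fluorescence ratio in a 140 s read after ATP addition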
CHO-K1 Ca ag: nonselective activator or artifact in parental CHO-K1 cells | actives 0.48% (n = 360,000) | Fluo-8 calcium fluorescence; scaled to maximal ATP response, vehicle zero | activation, % at 3 µM | AID 602248; in the data active = activation above about 15%;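 note: untransfected CHO-K1 host cells lacking M1 receptor as counterscreen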
CHRM4 antagonist: blocks acetylcholine activation of human M4 receptor | inhibition, % at 3 µM | actives 0.73% (n = 360,000) | AID 624125 | P08173 | CHO-hM4 cells, ACh EC80, Fluo-8 calcium fluorescence;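 active = inhibition above its plate's cutoff, the mean inhibition of sample wells plus 3 SD, cut at about 27% in these data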
CHO-K1 Ca antag: counter-screen for M1 antagonists: effect in parental CHO-K1 cells; AID 602250; actives 0.6% (n = 360,000); inhibition, % at 3 µM; ATP-induced calcium, Fluo-8 fluorescence;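 active = inhibition above a per-plate cutoff, the plate's mean sample inhibition plus 3 SD, cut at about 24% in these data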
Large screens that a line does not name were inactive; ! = not confirmed by another sample. This is a sample that favours compounds with a hit; in the whole collection about 2% have one here.

Cc1ccccc1NC(=O)CCC(=O)N/N=C/c1ccc(F)cc1	M4 PAM 25
CCCCCCCCCn1c2c(c(=N)c3c1CCC3)CCC2	CHRM4 antagonist 50
Cc1ccc(C(C)C)c(OCCCn2ccnc2C)c1	CHRM4 antagonist 73
COc1ccc(NC(=O)C2Cc3c(-c4cccc(C(C)=O)c4)ccnc3O2)cn1 (centres undefined)	none
COC(=O)C[C@H]1c2cc(F)ccc2S(=O)(=O)N1C(C)C	none
Cc1ccc(CNC(=O)CNC(=O)[C@@H]2Cc3ccccc3CN2C(=O)OC(C)(C)C)cc1	none
COC(=O)c1ccc(NC(=O)CSc2nc3cccnc3n2C)cc1	none
O=S(=O)(NCCc1c[nH]c2ccccc12)c1ccc(F)cc1	none
O=C(NCCCN1CCC(Cc2ccccc2)CC1)c1ccc(CS(=O)c2ccccc2Cl)o1 (centres undefined)	CHRM4 antagonist 28.4
O=C1N=c2ccccc2=C1c1sc(NS(=O)(=O)c2ccccc2)nc1O	M4 PAM 28
O=Cc1ccc(F)c([B-](F)(F)F)c1	none
COc1cccc(OC)c1C(=O)NC(=O)Nc1c(C)cccc1C	none
CCOC(=O)C1=C(Cc2ccc(Cl)cc2)C(=O)c2ccccc2C1=O	CHRM4 antagonist 35.3
O=C(c1ccccc1)c1sc(N2CCCCCC2)nc1-c1ccccc1	none
O=C(COC(=O)C1(c2ccccc2F)CCCC1)NC1CCS(=O)(=O)C1 (centres undefined)	M4 PAM 24
Cc1c(Cl)cccc1NC(=O)CNC(=O)c1ccc2c(c1)OCCO2	M4 PAM 21.8
CCCCCCCCCCOC(=O)Cn1c(COc2ccc(OC)cc2)[n+](C)c2ccccc21	CHRM4 antagonist 32!
CCOC(=O)Cc1csc(NS(=O)(=O)c2ccc(SC)cc2)n1	none
Cc1c(Cl)c([N+](=O)[O-])nn1CC(=O)NC(C)C1CC2CCC1C2 (centres undefined)	none
O=C(CSc1nnc2n1CCCN2)c1ccc([N+](=O)[O-])cc1	CHO-K1 Ca ag 19
CCOC(=O)C(Cc1ccccc1)c1ccnc2ncnn12 (centres undefined)	none
CCCCCCCCNc1ncnc2ccccc12	CHRM4 antagonist 27.0, CHO-K1 Ca antag 39.3
c1nc(NCCN2CCOCC2)c2c3c(sc2n1)CCCCC3	none
Cc1cccc(NC(=O)COC(=O)CCc2c[nH]c3ccccc23)c1C	M4 PAM 22.0
Cc1c(C(=O)OCC(C)(C)CN(C)C)oc2ccccc12	none
CCNC(=O)Nc1cc(S(=O)(=O)Nc2ccc(OC)cc2)ccc1N1CCOCC1	CHO-K1 Ca antag 27.8
CCOc1ccc(C(=O)NNC(=O)CCNC(=O)c2ccco2)cc1OC	none
CC(=O)Nc1ccc(NC(=O)CS(=O)(=O)c2cn(CC(=O)N3CCCC3)c3ccccc23)cc1	none
CCCn1nc(C(=O)OCC(=O)c2ccccc2)c2ccccc2c1=O	none
O=C(O)c1cc(S(=O)(=O)Nc2ccc3cn[nH]c3c2)ccc1Cl	none
Cc1ccc(C(=O)c2coc3cc([N+](=O)[O-])c(O)c([N+](=O)[O-])c23)cc1	M4 PAM 31
O=C(C1=NN[C@@H]2C(=O)N(Cc3ccccc3)C(=O)[C@H]12)c1ccc([N+](=O)[O-])cc1	CHO-K1 Ca ag 23
CCN(CC)CCOC(=O)C1c2ccccc2Oc2ccccc21	CHRM4 antagonist 98
O=C(Nc1ccc(Cl)c(Cl)c1)Nc1ccc(Br)cc1F	CHO-K1 Ca antag 28
Cc1cccc(S(=O)(=O)Nc2nc3ccccc3nc2NCc2ccc3c(c2)OCO3)c1	none
C#CCOCCOCCOCCNc1nc(N2CCN(C(=O)Cn3cc(CCCN=C(N)N)nn3)CC2)nc(N2CCN(C(=O)[C@H]([C@@H](C)CC)n3cc(CCCCN)nn3)CC2)n1	none
CC(C)C(=O)N1CCN(c2ccccc2NC(=O)c2ccc(C#N)cc2F)CC1	CHO-K1 Ca ag 22
CC(=O)N1CCSc2ccc(S(=O)(=O)Nc3ccc(C)cc3)cc21	none
O=C(Cc1ccc(-c2ccccc2)cc1)NCCN1CCOCC1	M4 PAM 19
CCc1noc(C)c1C(=O)N1CC(C)SC1=Nc1ccc(Cl)cc1 (centres undefined)	none
Cc1onc(-c2ccccc2)c1C(=O)NC(=S)NNC(=O)c1ccc(O)cc1O	none
Cc1cccc(C)c1NC(=O)COC(=O)CCc1c[nH]c2ccccc12	none
CN(CCCN1CCCCC1)C(=O)c1cc(COc2ccc(F)cc2F)on1	CHRM4 antagonist 35.8
Cc1ccc(-c2ccc(CN3C(C(C)C)C(=O)N(Cc4cn(Cc5ccco5)nn4)CCS3(=O)=O)cc2)cc1 (centres undefined)	none
COc1cccc(OCC(O)CN2CCN(C(c3ccccc3)c3ccccc3)CC2)c1 (centres undefined)	none
Cc1ccc(C(=O)NCc2ccc3c(c2)OCO3)cc1C	none
Cc1ccc([N+](=O)[O-])cc1NC(=O)Nc1cccc(F)c1	CHO-K1 Ca antag 25.7
CCOC(=O)C1(C)CCCCCN1C(=O)c1ccc(OC)cc1 (centres undefined)	CHO-K1 Ca antag 25
c1ccc2c(c1)OCC(CNc1ncnc3sccc13)O2 (centres undefined)	CHO-K1 Ca antag 31
CCCCN1C(=O)Cc2c1nc(N)c1c(N)nc(N(CCC)CCC)c(C#N)c21	CHO-K1 Ca antag 24.6
Cc1csc(NC(=O)CSc2nnc(Cn3c(=O)sc4ccccc43)n2-c2ccccc2)n1	M4 PAM 29.2
COc1ccc(C(C(=O)NC2CCCC2)N(C(=O)c2ccoc2C)c2cc(C)cc(C)c2)cc1 (centres undefined)	none
CC(C)Sc1nnc(-c2ccc(S(=O)(=O)N3CCOCC3)cc2)n1C	none
CC(=O)Nc1c(O)nc(SCC(=O)N2CCCCC2)[nH]c1=O	M4 PAM 23
Oc1ccc(Nc2nc3ccccc3nc2Nc2ccc(O)cc2)cc1	CHRM4 antagonist 27.3
O=C1CC(O)(C(F)F)Oc2ccc3ccccc3c21 (centres undefined)	none
CC1(C)CC(=O)C=C(OC(=O)c2ccc(Cl)cc2)C1	none
CC(CN1CCCCC1)OC(=O)C(C)(c1ccccc1)c1ccccc1 (centres undefined)	none
O=C1NC2(CCCCCC2)N=C1c1ccc(Br)cc1	CHRM4 antagonist 35.1
